“And” between values parts separate entries of the source, which are not always exact repeats. Equal entries are not always repeated. The whole screen tested about 5,500 compounds, of which about 2,000 (36%) were called active. About 18% were inconclusive and are not listed. No stated cut-off is given here; in the data, active means normalized growth mostly below about 0.91 (no sharp cut-off); inconclusive means no clear call, values can overlap the other calls; inactive means mostly above about 0.92. This is one part of the list.
Experiment: chemical genetic growth profiling, strain panel (AID 1159580);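 further: tested at 20 µM; growth read once vehicle control cultures reached saturation at 30 °C; 1 = growth at the plate median or of vehicle wells; lower values mean less growth of the strain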
Conditions: growth OD
[1] = S. cerevisiae deletion strains, locus YHR030C, strain SLT2, active compounds read low
[2] = S. cerevisiae deletion strains, locus YHR079C, strain IRE1, active compounds read low
[3] = S. cerevisiae deletion strains, locus YJL095W, strain BCK1, active compounds read low
[4] = S. cerevisiae deletion strains, locus YJR066W, strain TOR1, active compounds read low
[5] = S. cerevisiae deletion strains, locus YLR113W, strain HOG1, active compounds read low
[6] = S. cerevisiae deletion strains, locus YNL183C, strain NPR1, active compounds read low
[7] = S. cerevisiae deletion strains, locus YOR231W, strain MKK1, active compounds read low
[8] = S. cerevisiae deletion strains, locus YPL256C, strain CLN2, active compounds read low

Measured: normalized growth

O[C@@H]1[C@H](O)CO[C@H]1O
inactive: [1] 0.995 | [2] 0.997 | [3] 1.01 | [4] 0.945 | [5] 1 | [6] 0.965 | [7] 0.992 | [8] 0.988

O[C@H]1[C@H](O)[C@@H](O)C2OC[C@H]1O2
active: S. cerevisiae deletion strains, locus YDL185W, strain tfp1, active compounds read low 0.901
inactive: S. cerevisiae deletion strains, locus YAL013W, strain DEP1, active compounds read low 1 | S. cerevisiae deletion strains, locus YBR021W, strain FUR4, active compounds read low 1.03 | S. cerevisiae deletion strains, locus YBR229C, strain ROT2, active compounds read low 0.961 | S. cerevisiae deletion strains, locus YCL029C, strain bik1, active compounds read low 0.986 | S. cerevisiae deletion strains, locus YDL035C, strain GPR1, active compounds read low 0.986 | S. cerevisiae deletion strains, locus YDL074C, strain BRE1, active compounds read low 0.929 | S. cerevisiae deletion strains, locus YDL101C, strain DUN1, active compounds read low 0.943 | S. cerevisiae deletion strains, locus YDL134C, strain PPH21, active compounds read low 0.99 | S. cerevisiae deletion strains, locus YDL192W, strain arf1, active compounds read low 0.986 | S. cerevisiae deletion strains, locus YDR101C, strain arx1, active compounds read low 0.994 | S. cerevisiae deletion strains, locus YDR150W, strain NUM1, active compounds read low 0.992 | S. cerevisiae deletion strains, locus YDR162C, strain NBP2, active compounds read low 0.918 | S. cerevisiae deletion strains, locus YDR318W, strain mcm21, active compounds read low 0.998 | S. cerevisiae deletion strains, locus YDR388W, active compounds read low 0.992 | S. cerevisiae deletion strains, locus YDR502C, strain sam2, active compounds read low 0.983 | S. cerevisiae deletion strains, locus YEL061C, strain CIN8, active compounds read low 0.986 | S. cerevisiae deletion strains, locus YER110C, active compounds read low 0.983 | S. cerevisiae deletion strains, locus YER155C, strain BEM2, active compounds read low 0.988 | S. cerevisiae deletion strains, locus YER167W, strain BCK2, active compounds read low 1 | S. cerevisiae deletion strains, locus YGL078C, strain dbp3, active compounds read low 0.987 | S. cerevisiae deletion strains, locus YGL086W, strain mad1, active compounds read low 1 | S. cerevisiae deletion strains, locus YGL248W, strain PDE1, active compounds read low 0.975 | S. cerevisiae deletion strains, locus YGR078C, strain PAC10, active compounds read low 0.951 | S. cerevisiae deletion strains, locus YGR135W, strain pre9, active compounds read low 0.982 | S. cerevisiae deletion strains, locus YGR229C, strain SMI1, active compounds read low 0.975 | S. cerevisiae deletion strains, locus YGR252W, strain gcn5, active compounds read low 1 | [1] 1 and 0.967 | S. cerevisiae deletion strains, locus YHR079C, strain IRE1 (second series), active compounds read low 0.999 | [2] 0.967 | S. cerevisiae deletion strains, locus YHR094C, strain hxt1, active compounds read low 1 | S. cerevisiae deletion strains, locus YHR129C, strain ARP1, active compounds read low 0.993 | S. cerevisiae deletion strains, locus YHR200W, strain rpn10, active compounds read low 0.992 | S. cerevisiae deletion strains, locus YIL066C, strain RNR3, active compounds read low 0.98 | S. cerevisiae deletion strains, locus YIL073C, strain SPO22, active compounds read low 1.01 | S. cerevisiae deletion strains, locus YIL125W, strain kgd1, active compounds read low 0.988 | S. cerevisiae deletion strains, locus YIR030C, strain dcg1, active compounds read low 0.983 | [3] 0.98 and 0.977 | S. cerevisiae deletion strains, locus YJL134W, strain LCB3, active compounds read low 0.984 | S. cerevisiae deletion strains, locus YJL168C, strain set2, active compounds read low 0.982 | S. cerevisiae deletion strains, locus YJL187C, strain SWE1 (second series), active compounds read low 0.972 | S. cerevisiae deletion strains, locus YJR043C, strain POL32, active compounds read low 0.999 | [4] 0.919 | S. cerevisiae deletion strains, locus YJR075W, strain HOC1, active compounds read low 0.936 | S. cerevisiae deletion strains, locus YKL009W, strain mrt4, active compounds read low 0.977 | S. cerevisiae deletion strains, locus YKL068W, active compounds read low 0.982 | S. cerevisiae deletion strains, locus YKL085W, strain MDH1 (second series), active compounds read low 1.02 | S. cerevisiae deletion strains, locus YKL085W, strain MDH1, active compounds read low 1.02 | S. cerevisiae deletion strains, locus YKL190W, strain CNB1, active compounds read low 0.98 | S. cerevisiae deletion strains, locus YKR001C, strain vps1, active compounds read low 0.998 | S. cerevisiae deletion strains, locus YLR039C, strain RIC1, active compounds read low 0.968 | S. cerevisiae deletion strains, locus YLR058C, strain SHM2, active compounds read low 0.972 | S. cerevisiae deletion strains, locus YLR102C, strain apc9, active compounds read low 0.984 | [5] 0.999 | S. cerevisiae deletion strains, locus YLR262C, strain YPT6, active compounds read low 0.935 | S. cerevisiae deletion strains, locus YLR268W, strain sec22, active compounds read low 0.963 | S. cerevisiae deletion strains, locus YLR330W, strain CHS5, active compounds read low 0.988 | S. cerevisiae deletion strains, locus YLR342W, strain FKS1 (second series), active compounds read low 1.04 | S. cerevisiae deletion strains, locus YLR371W, strain rom2, active compounds read low 0.938 | S. cerevisiae deletion strains, locus YLR418C, strain cdc73, active compounds read low 0.961 | S. cerevisiae deletion strains, locus YML016C, strain PPZ1, active compounds read low 0.983 | S. cerevisiae deletion strains, locus YML032C, strain rad52, active compounds read low 1 | S. cerevisiae deletion strains, locus YML124C, strain tub3, active compounds read low 0.992 | S. cerevisiae deletion strains, locus YMR078C, strain ctf18, active compounds read low 0.987 | S. cerevisiae deletion strains, locus YMR223W, strain ubp8, active compounds read low 1.01 | S. cerevisiae deletion strains, locus YMR263W, strain SAP30, active compounds read low 0.94 | S. cerevisiae deletion strains, locus YMR307W, strain GAS1, active compounds read low 1.04 | S. cerevisiae deletion strains, locus YNL067W, strain RPL9B, active compounds read low 0.951 | S. cerevisiae deletion strains, locus YNL128W, strain TEP1, active compounds read low 0.926 | S. cerevisiae deletion strains, locus YNL153C, strain GIM3, active compounds read low 0.97 | [6] 0.905 | S. cerevisiae deletion strains, locus YNL233W, strain BNI4, active compounds read low 0.978 | S. cerevisiae deletion strains, locus YNL250W, strain rad50, active compounds read low 0.992 | S. cerevisiae deletion strains, locus YNL271C, strain bni1, active compounds read low 0.984 | S. cerevisiae deletion strains, locus YNL298W, strain CLA4, active compounds read low 1 | S. cerevisiae deletion strains, locus YNL307C, strain MCK1, active compounds read low 1 | S. cerevisiae deletion strains, locus YNL322C, strain KRE1, active compounds read low 0.967 | S. cerevisiae deletion strains, locus YNR052C, strain pop2, active compounds read low 0.978 | S. cerevisiae deletion strains, locus YOL006C, strain TOP1, active compounds read low 0.935 | S. cerevisiae deletion strains, locus YOL012C, strain htz1 0.683 | S. cerevisiae deletion strains, locus YOL147C, strain pex11, active compounds read low 0.997 | S. cerevisiae deletion strains, locus YOR061W, strain CKA2, active compounds read low 0.952 | S. cerevisiae deletion strains, locus YOR069W, strain VPS5, active compounds read low 0.99 | S. cerevisiae deletion strains, locus YOR136W, strain idh2, active compounds read low 0.99 | S. cerevisiae deletion strains, locus YOR144C, strain elg1, active compounds read low 0.983 | S. cerevisiae deletion strains, locus YOR184W, strain ser1, active compounds read low 1.01 | [7] 0.98 | S. cerevisiae deletion strains, locus YOR316C, strain cot1, active compounds read low 0.977 | S. cerevisiae deletion strains, locus YPL055C, strain LGE1, active compounds read low 0.931 | S. cerevisiae deletion strains, locus YPL241C, strain CIN2, active compounds read low 0.983 | [8] 0.972 | S. cerevisiae deletion strains, locus YPR119W, strain clb2, active compounds read low 0.992 | S. cerevisiae deletion strains, locus YPR141C, strain kar3, active compounds read low 0.969 | S. cerevisiae deletion strains, locus YPR163C, strain tif3, active compounds read low 0.995 | S. cerevisiae deletion strains, locus YPR167C, strain met16, active compounds read low 0.972 | S. cerevisiae deletion strains, strain wtn01, active compounds read low 0.943 | S. cerevisiae strains, strain wild type, active compounds read low 1.01

Reference: PubChem BioAssay AID1159580 (chemical genetic matrix, 2015)
